These results are taken from the supplement of paper PMC4840960.

± gives the standard deviation of the averaged measurements.

The test system of assay [1] is E18 rat cortical neuron-glia co-culture. Nature of the assay: fiber score / MBP score (myelination specific beyond OL differentiation) (ratio); higher = more myelination-specific MBP alignment. The conditions noted are these: treatment time: 8 days (DIV5-DIV13). The method in brief: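 The measure is the ratio of fiber score to MBP score, where fiber score is continuous MBP fiber length per Olig2+ nucleus and MBP score is thresholded MBP area × intensity per Olig2+ nucleus. Primary E18 rat cortical co-cultures received library compounds at 1 or 5 µM in myelination medium from DIV5 to DIV13, then were fixed in 4 % paraformaldehyde and stained for MBP, Olig2 and DAPI before analysis of four 10X fields per well in duplicate wells.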

Assay [2] shares this test system. As to the kind of experiment: myelination (MBP fiber length per Olig2+ nucleus), % of 1 µM DAPT response (DMSO = 0) (% of DAPT); higher = more myelination, active = 50 or more. Particulars: treatment time: 8 days (DIV5-DIV13). The method in brief:
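The myelination value was the continuous straight MBP fiber length per Olig2+ nucleus, scaled between 0.1 % DMSO (0) and a 1 µM positive control (100). It was measured in primary E18 rat cortical co-cultures treated with library compounds at 1 or 5 µM in myelination medium from DIV5 through DIV13. Cells were fixed in 4 % paraformaldehyde and stained for MBP, Olig2 and DAPI, and four 10X fields per well were imaged in duplicate wells.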

Take `C[C@@](Cc1ccc(O)c(O)c1)(NN)C(=O)O` [Carbidopa]: the “fiber score / MBP score” value worked out at 0.917 in assay [1] (1 µM) and 0.776 in assay [1] (5 µM). For the same compound, the myelination in assay [2] (1 µM) was -3.67 (inactive); in assay [2] (5 µM), -7.64 (inactive).
For `CC1(C)S[C@@H]2[C@H](/N=C/N3CCCCCC3)C(=O)N2[C@H]1C(=O)O` [Amdinocillin], in that order: 0.728, 0.866, -21.5 (inactive) and -5.42 (inactive).
The matching figures for `COc1ccccc1OCC(O)CN1CCN(CC(=O)Nc2c(C)cccc2C)CC1` (stereo not given) [Ranolazine]: 0.877, 0.697, -13.7 (inactive) and -22.5 (inactive).
For `CC1(C)C[C@@H]1C(=O)N/C(=C\CCCCSC[C@H](N)C(=O)O)C(=O)O` [Cilastatin], in that order: 0.833, 0.756, -11.5 (inactive) and -15.2 (inactive).
On to `CN/C(=N\CCSCc1nc[nH]c1C)NC#N` [Cimetidine], for which the “fiber score / MBP score” value in assay [1] (1 µM) came out at 0.731; in assay [1] (5 µM) it was 0.823. Besides, the myelination is -12.1 (inactive) in assay [2] (1 µM) and -6.66 (inactive) in assay [2] (5 µM).
The matching figures for `O=C1c2c(O)cc(O)cc2OC(c2ccc(O)c(O)c2)C1O` (stereo not given) [Taxifolin]: 0.697, 0.943, -33.2 (inactive) and -8.22 (inactive).
As for `COCCOC(=O)C1=C(C)NC(C)=C(C(=O)OC(C)C)C1c1cccc([N+](=O)[O-])c1` (stereo not given) [Nimodipine], the results for the “fiber score / MBP score” value in assay [1] (1 µM) and in assay [1] (5 µM) were 0.486 and 0.338, respectively. Moreover, the myelination in assay [2] (1 µM) was -18.6 (inactive); in assay [2] (5 µM), -24.9 (inactive).
The matching figures for `C[C@@H](c1ncncc1F)[C@](O)(Cn1cncn1)c1ccc(F)cc1F` [Voriconazole]: 0.693, 0.824, -40.5 (inactive) and -29.3 (inactive).
For `CC(C[N+](C)(C)C)OC(N)=O` (stereo not given) [Bethanechol], the “fiber score / MBP score” value in assay [1] (1 µM) is 0.372; in assay [1] (5 µM), 0.379. For the same compound, the myelination in assay [2] (1 µM) was -14.3 (inactive); in assay [2] (5 µM), -14.6 (inactive).
The matching figures for `CCC1=C(C)CN(C(=O)NCCc2ccc(S(=O)(=O)NC(=O)N[C@H]3CC[C@H](C)CC3)cc2)C1=O` [Glimepiride]: 1.06, 0.96, -3.14 (inactive) and -10.6 (inactive).
The matching figures for `CCCCCCNC(=O)n1cc(F)c(=O)[nH]c1=O` [Carmofur]: 0.54, 0.729, -30.6 (inactive) and -14.4 (inactive).
The matching figures for `CCc1cc(C(N)=S)ccn1` [Ethionamide]: 0.983, 1.1, -1.99 (inactive) and 3.35 (inactive).
As for `CCn1cc(C(=O)O)c(=O)c2cc(F)c(N3CCN(C)CC3)cc21` [Pefloxacin], the figures for the “fiber score / MBP score” value in assay [1] (1 µM) and in assay [1] (5 µM) were 1 and 0.8, respectively. In addition, the myelination was -8.57 (inactive) in assay [2] (1 µM) and -12.3 (inactive) in assay [2] (5 µM).
The matching figures for `CCCN(CCC)S(=O)(=O)c1ccc(C(=O)O)cc1` [Probenecid]: 0.973, 1.44, 0.863 (inactive) and 11.7 (inactive).
On to `O=c1n(CCCN2CCN(c3cccc(Cl)c3)CC2)nc2ccccn12` [Trazodone], for which the “fiber score / MBP score” value amounted to 0.819 in assay [1] (1 µM) and 0.5 in assay [1] (5 µM). In addition, the myelination in assay [2] (1 µM) was -42.9 (inactive); in assay [2] (5 µM) it was -62.2 (inactive).
The matching figures for `CCc1nn(CCCN2CCN(c3cccc(Cl)c3)CC2)c(=O)n1CCOc1ccccc1` [Nefazodone]: 0.932, 0.76, 2.86 (inactive) and 2 (inactive).
The matching figures for `CCCCN1CCCCC1C(=O)Nc1c(C)cccc1C` (stereo not given) [Bupivacaine]: 0.752, 0.575, -11.2 (inactive) and -16.6 (inactive).
The matching figures for `Cn1c(=O)c2nc[nH]c2n(C)c1=O` [Theophylline]: 0.93, 0.671, -7.88 (inactive) and -20.2 (inactive).
As for `Oc1ccc(/C=C/c2cc(O)cc(O)c2)cc1` [Resveratrol], the “fiber score / MBP score” value in assay [1] (1 µM) is 0.549; in assay [1] (5 µM) it was 0.685. Also, the results for the myelination in assay [2] (1 µM) and in assay [2] (5 µM) were -12 (inactive) and -13.3 (inactive), respectively.
The matching figures for `CNC(=C[N+](=O)[O-])NCCSCc1csc(CN(C)C)n1` [Nizatidine]: 0.895, 0.816, -8.02 (inactive) and -29.5 (inactive).
The matching figures for `COc1cc(-c2ccc(=O)[nH]n2)ccc1OC(F)F` [Zardaverine]: 0.581, 0.397, -34.6 (inactive) and -42.4 (inactive).
For the compound `CN(C)CCCC1(c2ccc(F)cc2)OCc2cc(C#N)ccc21` (stereo not given) [Citalopram], the “fiber score / MBP score” value in assay [1] (1 µM) worked out at 0.773 ± 0.29; in assay [1] (5 µM) it was 0.571 ± 0.19. Further, the myelination in assay [2] (1 µM) was -18.2 (inactive); in assay [2] (5 µM) it was -19 (inactive).
For `COc1cc(/C=C/c2ccc(O)cc2)cc(OC)c1` [Pterostilbene], in that order: 0.637, 0.668, -13.8 (inactive) and -12.2 (inactive).
For `CC(=O)O[C@H]1C[C@@H]2CC[C@@H]3[C@H](CC[C@@]4(C)[C@H]3C[C@H]([N+]3(C)CCCCC3)[C@@H]4OC(C)=O)[C@@]2(C)C[C@@H]1N1CCCCC1` [Vecuronium Bromide], in that order: 0.647, 0.791, -15.8 (inactive) and -9.35 (inactive).
As for `NC(=O)c1ncn([C@@H]2O[C@H](CO)[C@@H](O)[C@H]2O)n1` [Ribavirin], the “fiber score / MBP score” value in assay [1] (1 µM) is 1.17; in assay [1] (5 µM), 1.03. The myelination is 3.44 (inactive) in assay [2] (1 µM) and 4.23 (inactive) in assay [2] (5 µM).
